Results published in PubChem BioAssay (NCATS).
Records with an inconclusive call do not appear. Activity calls are given as the source filed them. Calls follow the shape of the dose curve; as a rule, active = well fitted curve in the direction sought with a large enough effect; inconclusive = small, poorly fitted or top-dose-only effect, or another doubt; inactive = no such curve, though single readings can be large; an effect the other way counts as inactive or inconclusive.

Assays:
[1] = HPAF-II Cancer Cell Toxicity qHTS against the NCATS CANVASS Library (AID 1347346); also: series mostly up to about 38 µM; nearly all actives have a fitted effect of over 55% in size
In short: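 HPAF-II cells were seeded at 1000 cells/well, allowed to settle for 4 h at 37 degrees C, then exposed to compounds in an 11-point series for 72 h. Viability was read by CellTiter-Glo luminescence.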

[2] = HPAF-II 24hr Apoptosis Induction qHTS against the NCATS CANVASS Library (AID 1347356)
In short: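 HPAF-II cells (500/well) in DMEM + 10% FBS were treated with an 11-point compound series for 24 hours at 37 degrees C. Caspase-3/7 activity was then read by Caspase-Glo DEVD luminescence after 15 min.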

[3] = HEK293 18hr Apoptosis Induction qHTS against the NCATS CANVASS Library (AID 1347357)
In short: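 HEK293 cells (500/well, DMEM + 10% FBS) treated with an 11-point series for 18 h at 37 degrees C. Caspase-3/7 activity read by Caspase-Glo luminescence after 15 min at room temperature.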

[4] = HPAF-II 12hr Apoptosis Induction qHTS against the NCATS CANVASS Library (AID 1347358)
In short: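 HPAF-II cells (500/well, DMEM + 10% FBS) were exposed to compounds for 12 hours at 37 degrees C. Caspase-3/7 activity was then read by Caspase-Glo 3/7 luminescence after 15 min at room temperature.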

[5] = HPAF-II 18hr Apoptosis Induction qHTS against the NCATS CANVASS Library (AID 1347360)
In short: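 HPAF-II cells at 500/well were exposed for 18 h at 37 C to an 11-point compound series. Caspase-3/7 activity was read by Caspase-Glo luminescence after 15 min at RT.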

[6] = HEK293 12hr Apoptosis Induction qHTS against the NCATS CANVASS Library (AID 1347361)
In short: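 HEK293 cells (500/well) were exposed to an 11-point qHTS concentration series for 12 hours at 37 degrees C. Caspase-3/7 activity was then read by DEVD-substrate luciferase luminescence after 15 min at room temperature.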

[7] = system: NAD(P)H diaphorase (Clostridium kluyveri); assay: Diaphorse counterscreen qHTS: Assay Interference Panel against the NCATS CANVASS Library (AID 1347362)
In short: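 Clostridium kluyveri diaphorase in PBS with 0.01% Tween-20 was preincubated 15 min at room temperature in the dark with compounds (11-point series). Resorufin fluorescence (ex 525/20, em 598/25) was read 5 min after adding resazurin/NADH.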

[8] = biological target: Luciferin 4-monooxygenase (Photinus pyralis) (UniProt P08659); assay: Firefly luciferase counterscreen qHTS: Assay Interference Panel against the NCATS CANVASS Library (AID 1347363); also: series mostly up to about 57 µM
Sequence of Luciferin 4-monooxygenase (Photinus pyralis) (P08659 whole entry, looked up): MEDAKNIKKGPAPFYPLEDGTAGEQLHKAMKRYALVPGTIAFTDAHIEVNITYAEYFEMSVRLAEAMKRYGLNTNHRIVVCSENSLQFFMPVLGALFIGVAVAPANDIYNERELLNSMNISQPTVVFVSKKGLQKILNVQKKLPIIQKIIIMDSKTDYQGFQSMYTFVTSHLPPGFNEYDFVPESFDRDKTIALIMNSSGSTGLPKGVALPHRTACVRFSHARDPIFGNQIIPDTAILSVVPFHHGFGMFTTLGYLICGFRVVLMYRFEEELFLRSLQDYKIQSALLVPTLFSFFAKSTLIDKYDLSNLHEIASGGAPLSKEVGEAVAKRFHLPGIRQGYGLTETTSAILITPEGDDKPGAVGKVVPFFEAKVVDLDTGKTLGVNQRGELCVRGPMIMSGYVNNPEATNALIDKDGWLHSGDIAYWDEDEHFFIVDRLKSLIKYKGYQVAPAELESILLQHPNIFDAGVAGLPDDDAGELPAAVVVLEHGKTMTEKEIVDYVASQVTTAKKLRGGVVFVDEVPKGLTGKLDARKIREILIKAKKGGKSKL
In short: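 Purified P. pyralis luciferase was added to compounds (11-point series) preincubated 15 min at room temperature with substrate containing 0.013 mM D-luciferin and 0.013 mM ATP; luminescence was read after 5 min.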

[9] = MCF7 Cancer Cell Toxicity qHTS against the NCATS CANVASS Library (AID 1347369)
In short: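 MCF7 cells (500/well) were exposed 72 h at 37 °C to compounds in an 11-point series. Viability was read as ATP content by CellTiterGlo luminescence.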

[10] = qHTS for ATAD5 Antagonist screened against the NCATS CANVASS Library (AID 1347370);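 also: HEK293T cells carrying an ATAD5 luciferase reporter co-treated with 10 µM 5-fluorouridine; series mostly up to about 46 µM; nearly all actives have a fitted effect of over 65% in size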
In short: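 HEK293T cells with a stably integrated ATAD5-controlled luciferase reporter were exposed to compounds (11-pt) alongside 10 uM 5-fluorouridine as ATAD5 stabilizer for 16hr at 37C. Viability was read by CellTiter-Fluor fluorescence, then ATAD5 by luminescence.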

[11] = J3T Cancer Cell Toxicity qHTS against the NCATS CANVASS Library (AID 1347371)
In short: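 J3T dog glioma cells (500 cells/well) were exposed to compounds in an 11-point series for 72 hr at 37C, 5% CO2. Cytotoxicity was read as ATP content by CellTiterGlo luminescence.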

[12] = biological target: Nuclear receptor subfamily 1 group I member 3 (Homo sapiens) (UniProt Q14994); assay: qHTS for Constitutive Androstane Receptor (CAR) Antagonist screened against the NCATS CANVASS Library (AID 1347372);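 also: cells stimulated with 50 nM CITCO agonist so inhibition reflects antagonism; series mostly up to about 46 µM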
Sequence of Nuclear receptor subfamily 1 group I member 3 (Homo sapiens) (Q14994 whole entry, looked up): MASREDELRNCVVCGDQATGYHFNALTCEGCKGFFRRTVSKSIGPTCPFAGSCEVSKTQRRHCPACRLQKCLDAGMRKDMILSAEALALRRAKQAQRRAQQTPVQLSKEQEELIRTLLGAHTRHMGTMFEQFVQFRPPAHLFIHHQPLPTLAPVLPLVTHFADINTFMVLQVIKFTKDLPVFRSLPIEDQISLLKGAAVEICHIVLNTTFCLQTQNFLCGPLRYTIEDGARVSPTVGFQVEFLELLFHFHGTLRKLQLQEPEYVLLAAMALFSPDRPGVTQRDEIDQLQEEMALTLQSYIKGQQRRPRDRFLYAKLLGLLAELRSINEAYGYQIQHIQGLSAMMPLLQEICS
In short: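 HepG2 cells stably carrying hCAR and a CYP2B6-2.2kb luciferase reporter were exposed to compounds plus 50 nM CITCO for 24hr at 37C. CAR activity was read by ONE-Glo luminescence, with viability measured first by CellTiter-Fluor.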

[13] = biological target: Nuclear receptor subfamily 1 group I member 3 (Homo sapiens) (UniProt Q14994); assay: qHTS for Constitutive Androstane Receptor (CAR) Agonist screened against the NCATS CANVASS Library (AID 1347373);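 also: every well also contained 1.5 µM PK11195 alongside the test compound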
In short: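 HepG2 cells stably expressing hCAR and a CYP2B6-2.2kb luciferase reporter were treated for 24hr at 37C with compounds (11-point qHTS) in the presence of 1.5uM PK11195. Reporter activation was read by ONE-Glo luminescence.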

[14] = qHTS for Hypoxia signaling pathway (HIF-1) agonists against the NCATS CANVASS Library (AID 1347375)
In short: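 HRE-bla ME-180 cells (beta-lactamase reporter under hypoxia responsive element) in 0.5% dialyzed FBS medium, 5 h at 37C, then compound 17 h, 11-point qHTS series. CCF4-AM FRET substrate 2 h RT; 460/530 nm emission read.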

[15] = 10-beta competent E. coli microbial cell viability qHTS against the NCATS CANVASS Library (AID 1347376); also: series mostly up to about 46 µM
In short: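 10-beta competent E. coli (0.9 OD culture diluted to 0.2 OD) exposed to compounds in an 11-point qHTS series, incubated overnight at 37C, 5% CO2. Viability read as ATP by BacTiter-Glo luminescence after 20 min at room temperature.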

[16] = Cytotoxicity qHTS for assessment of Hepg2 cells membrane integrity screened against the NCATS CANVASS Library (AID 1347387)
In short: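 HepG2 cells (2000/well) attached overnight at 37C, then received compounds in an 11-point series at 0.59 nM - 46 uM final for 5 hr. LDH release was detected fluorometrically (ex 560/em 590 nm) with CytoTox-ONE reagent after 10 min at room temperature.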

[17] = qHTS for Activators of p53 Stress Response Pathway screened against the NCATS CANVASS Library (AID 1347388)
In short: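 p53RE-bla HCT-116 cells (4000/well) were plated 5 h at 37C, exposed to compounds for 16 h at 37C over an 11-point concentration series, then loaded with CCF4 for 2 h at room temperature; 460/530 nm emission ratio read.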

[18] = qHTS for activators of dead-cell proteases activity screened against the NCATS CANVASS Library (AID 1347392);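 also: luminescence from protease leaking out of membrane-damaged cells cleaving impermeant substrate; rising signal means more cytotoxicity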
In short: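 HepG2 cells (2000/well) attached 18 h at 37C, then exposed 5 h to compounds (11-point qHTS). Dead-cell protease activity read as luminescence from cell-impermeant AAF-aminoluciferin substrate after 15 min at room temperature.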

[19] = Viability qHTS for inhibitors of the SERCaMP assay screened against the NCATS CANVASS Library (AID 1347400); also: series mostly up to about 92 µM; nearly all actives have a fitted effect of over 70% in size
In short: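 SH-SY5Y-GLuc SERCaMP MJH297-derived cells (1000 cells/well) were pre-incubated 4 h at 37C, then exposed to compounds for 48 h. Viability was read as CellTiter-Glo luminescence; bortezomib served as positive control.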

Measured: Potency

CO[C@@H](C[C@@H](C)[C@@H](O)/C=C/C=C/CNC(=O)C(C)(C)[C@H](O)\C(C)=C/C=C\C=C\Cc1cnco1)[C@]1(O)[C@@H](C)C(=O)N(C)[C@@]12COC2=O
inactive: [1] | [2] | [3] | [4] | [5] | [6] | [7] | [8] | [9] | [10] | [11] | [12] | [13] | [14] | [15] | [16] | [17] | [18] | [19]

C=C[C@]1(C)CC[C@@H]([C@H](C)C(=O)/C=C/C(C)(C)O)O1
inactive: [1] | [2] | [3] | [4] | [5] | [6] | [7] | [8] | [9] | [12] | [14] | [15] | [16] | [17] | [18]

C=CC(C)(C)C(=O)[C@@H](C)[C@@H]1CC[C@@](C)(C=C)O1
inactive: [1] | [2] | [3] | [4] | [5] | [6] | [7] | [8] | [9] | [10] | [11] | [12] | [13] | [14] | [15] | [16] | [17] | [18] | [19]

CC(C)=CCCC(C)(O)[C@H]1CC=C(C)C(O)C1 (stereo not given in full)
inactive: [1] | [2] | [3] | [4] | [5] | [6] | [7] | [8] | [9] | [10] | [11] | [12] | [13] | [14] | [15] | [16] | [17] | [18] | [19]

COC(=O)[C@@]12Oc3cccc(O)c3C(O)=C1C(=O)C[C@H](C)[C@H]2O
inactive: [1] | [2] | [3] | [4] | [5] | [6] | [7] | [8] | [9] | [10] | [11] | [12] | [13] | [14] | [15] | [16] | [17] | [18] | [19]

COC1C(C)OC(OCC23C[C@@H]4[C@H](C)CC[C@H]4C4(C=O)CC2C=C(C(C)C)C34C(=O)O)[C@@H](O)[C@H]1O (stereo not given in full)
inactive: [1] | [2] | [3] | [4] | [5] | [6] | [7] | [8] | [9] | [10] | [11] | [12] | [13] | [14] | [15] | [16] | [17] | [18] | [19]

C/C=C1/C2=CCCN3C(=O)O[C@H]([C@H]1O)[C@H]23
inactive: [1] | [2] | [3] | [4] | [5] | [6] | [7] | [8] | [10] | [11] | [13] | [14] | [16] | [17] | [18] | [19]

COC(=O)[C@]1([C@H]2CCC(=O)O2)CC(=O)c2c(O)cc(C)cc2O1
inactive: [1] | [2] | [3] | [4] | [5] | [6] | [7] | [8] | [9] | [10] | [11] | [12] | [13] | [14] | [15] | [16] | [17] | [18] | [19]

CC(C)=CCC[C@]1(C)[C@H]2CC(=O)[C@@]3(CO3)[C@@H]1C2
inactive: [1] | [2] | [3] | [4] | [5] | [6] | [7] | [8] | [9] | [10] | [11] | [12] | [13] | [14] | [15] | [16] | [17] | [18] | [19]

O=C1c2c(O)cc(O)cc2OC(c2ccc(O)cc2)C1O (stereo not given)
inactive: [1] | [2] | [3] | [4] | [5] | [6] | [7] | [8] | [9] | [10] | [11] | [12] | [13] | [14] | [15] | [16] | [17] | [18] | [19]

C=C1[C@@]2(C)CC3C4(C)CCC(O)C(C)(C)C4CCC3(C)[C@]1(C(=O)OC)C(=O)C(C)(O)C2=O (stereo not given in full)
inactive: [1] | [2] | [3] | [4] | [5] | [6] | [7] | [8] | [9] | [10] | [11] | [12] | [13] | [14] | [15] | [16] | [17] | [18] | [19]

O=C1OC(CCO)c2cccc(O)c21 (stereo not given)
inactive: [1] | [2] | [3] | [4] | [5] | [6] | [7] | [8] | [9] | [10] | [11] | [12] | [13] | [14] | [15] | [16] | [17] | [18] | [19]

CC(CCC[C@]1(C)C(=O)C=C[C@@]23C[C@]4(C)O[C@@H](C[C@@H]4[C@H]2O)C31)C(=O)O (stereo not given in full)
inactive: [1] | [2] | [3] | [4] | [5] | [6] | [7] | [8] | [9] | [10] | [11] | [12] | [13] | [14] | [15] | [16] | [17] | [18] | [19]
